According to PubChem BioAssay:
“And” between values parts separate entries of the source, which are not always exact repeats. Equal entries are not always repeated. The source made the active and inactive calls.

Key:
[1] = A549 cell viability effects, profiling panel, calcein-AM fluorescence, 48 h, basal (AID 1162); conditions: higher = more signal
[2] = adipocyte viability effects, profiling panel, cell-based, 3T3-L1 adipocytes, calcein-AM fluorescence, 48 h, basal (AID 1163); conditions: 3T3-L1 adipocytes viability, higher = more signal
[3] = HepG2 cell viability effects, profiling panel, calcein-AM fluorescence, 48 h, basal (AID 1164); conditions: higher = more signal
[4] = MM1S cell viability effects, profiling panel, calcein-AM fluorescence, 48 h, basal (AID 1165); conditions: higher = more signal;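 further: viability of MM1S multiple myeloma cells under basal unstimulated conditions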
[5] = basal RPMI8226 viability, no added stimulus, profiling panel, cell-based, calcein-AM fluorescence, 48 h, PK04 Diversity Set (AID 1166); conditions: RPMI8226 myeloma viability, higher = more signal;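 further: cells grown under basal conditions without added stimulus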
[6] = basal HepG2 mitochondrial membrane potential changes, profiling panel, cell-based, JC-1 fluorescence, 24 h, 100 nL compound (AID 1167); conditions: higher = more signal
[7] = basal 3T3-L1 adipocyte mitochondrial potential changes, profiling panel, cell-based, JC-1 fluorescence, 3T3-L1 adipocytes, 24 h, 100 nL compound (AID 1168); conditions: JC-1 mitochondrial fluorescence, higher = more signal, called active from +8 up or from −8 down
[8] = basal RPMI8226 mitochondrial membrane potential changes, profiling panel, cell-based, JC-1 fluorescence, 24 h, 100 nL compound (AID 1169); conditions: RPMI8226 myeloma, JC-1 mitochondrial potential fluorescence, higher = more signal
[9] = basal MM1S mitochondrial membrane potential changes, profiling panel, cell-based, JC-1 fluorescence, 24 h, 100 nL compound (AID 1170); conditions: higher = more signal
[10] = A549 lung cancer cell viability effects, profiling panel, resazurin fluorescence, 24 h, PK04 Diversity Set (AID 1171); conditions: higher = more signal, called active from +8 up or from −8 down
Further: test concentration not given here.

Compound | z-score [1] | z-score [2] | z-score [3] | z-score [4] | z-score [5] | z-score [6] | z-score [7] | z-score [8] | z-score [9] | z-score [10]
O=C1[C@H]2[C@H]3[C@H](O)[C@H](O)CC(=NOCc4ccccc4)[C@H]3CC[C@H]2C(=O)N1Cc1ccccc1 | -0.85 | 1.18 | -0.977 | -0.695 | -1.69 | 1.09 | -0.0708 (inactive) | 0.00736 | -1.48 | 0.51 (inactive)
C[N+](C)(C)CCCCNC(=O)[C@@H]1C[C@@H]2C(=O)N[C@@H](CCCC[N+](C)(C)C)C(=O)N2[C@@H]1c1cccc(OCCO)c1 | 0.901 and 1.05 | 0.462 and -0.276 | -0.517 and 0.473 | -0.531 and -0.212 | -0.719 and -0.495 | 0.0138 and 1.44 | -0.393 (inactive) and 0.547 (inactive) | 0.352 and -0.897 | -0.218 and 0.26 | -0.375 (inactive) and -0.0246 (inactive)
CC(C)CON=C1C[C@@H](O)[C@@H](O)[C@@H]2[C@@H]3C(=O)N(c4cccc(Oc5ccccc5)c4)C(=O)[C@@H]3CC[C@H]12 | 0.259 | 0.425 | -0.641 | 0.957 | -0.0145 | 1.34 | 0.461 (inactive) | 0.288 | -0.309 | -0.0819 (inactive)
CCOC(=O)NN=C1C[C@@H](O)[C@@H](O)[C@@H]2[C@@H]3C(=O)N(Cc4ccccc4)C(=O)[C@@H]3CC[C@@H]12 | -0.226 | -0.0135 | -1.29 | 0.599 | -0.461 | 0.548 | 0.152 (inactive) | 0.387 | -0.979 | 0.0002 (inactive)
COC(=O)C1=C(C)N(Cc2ccccc2)[C@]23O[C@](C(=O)OC)(C(=O)N2[C@@H]1c1ccccc1)[C@@H](C(=O)OC)[C@H]3C(=O)OC | 1.59 and 1.67 | -0.0502 and -0.386 | 0.209 and 1.32 | 0.185 and 0.568 | 0.248 and 0.636 | 0.345 and 0.106 | 0.225 (inactive) and 1.49 (inactive) | -0.866 and 0.532 | -0.142 and -0.237 | 0.415 (inactive) and -0.804 (inactive)
CCCNC(=O)OC[C@H]1O[C@H](CCON=C(C)CCC(=O)OC[C@H]2O[C@H](C#Cc3ccccc3)C=C[C@@H]2Oc2ccc(C)cc2)C=C[C@@H]1Oc1ccc(OC)cc1 | -0.284 | -0.182 | -0.433 | -0.321 | 0.0363 | 1.38 | -1.31 (inactive) | 0.15 | -0.435 | 0.835 (inactive)
COCn1c2ccccc2c2nnc(C(C)=O)nc21 | -0.337 and -0.197 | 0.745 and 0.622 | -0.786 and -0.47 | -0.32 and -0.151 | -2.16 and -1.74 | -2.92 and -0.761 | 0.0492 (inactive) and 0.883 (inactive) | -0.79 and -0.473 | -0.189 and -0.639 | -0.181 (inactive) and -0.856 (inactive)
CCOC(=O)c1ccc(NC(=O)O[C@H]2[C@H](OC(=O)Nc3ccccc3)[C@H](OC(=O)Nc3ccccc3)[C@@H](OC)O[C@@H]2CO)cc1 | -0.299 and -1.3 | 0.207 and 0.7 | -1.02 and -1.9 | -1.08 and -3.02 | -0.636 and -3.24 | -0.171 and -1.02 | 1.31 (inactive) and -0.302 (inactive) | -0.396 and -0.968 | -0.45 and -1.27 | -1.11 (inactive) and -3.2 (inactive)
CCOC(=O)[C@H](Cc1ccccc1)NC(=O)CCC1CC(OC(=O)NCc2cccc3ccccc23)CC2(CCCC(COC(=O)NCCCN3CCCC3=O)O2)O1 (stereo not given in full) | 2.08 | 0.0309 | -0.93 | -0.0157 | -0.178 | 0.397 | 0.17 (inactive) | -0.195 | -0.5 | 0.811 (inactive)
C=CCN(C(=O)C1N(C(C)(C)CO)C(=O)C2C(C(=O)O)C3C=CC21O3)C(C)(C)C (stereo not given) | -0.209 and -0.173 | -0.72 and 0.343 | 0.384 and 0.816 | 0.676 and 0.647 | 0.0691 and 0.0574 | -0.896 and 0.142 | -0.308 (inactive) and 0.228 (inactive) | 0.669 and -0.287 | 0.88 and 0.351 | -0.777 (inactive) and -0.128 (inactive)
C=CCN(CCCC)C(=O)C(c1cccs1)N(C(=O)/C=C\C(=O)O)c1ccc(CCO)cc1 (stereo not given) | -0.178 and 0.505 | -0.0575 and -0.458 | 0.267 and 1.02 | 1.72 and 1.52 | 0.657 and -0.192 | 0.484 and -0.279 | -0.527 (inactive) and 0.0402 (inactive) | -0.996 and 0.19 | -0.874 and -0.407 | 0.0696 (inactive) and -0.0804 (inactive)
CC(C)N1CC=CC23O[C@@H]4C=CCCOC(=O)C4[C@H]2C(=O)N(C(C)CO)[C@@H]3C1=O (stereo not given in full) | -0.507 and 0.287 | 1.61 and 1.45 | -0.658 and -0.153 | 1.24 and 0.914 | 0.264 and 0.678 | 0.534 and 0.979 | 1.21 (inactive) and 1.41 (inactive) | 0.0803 and 0.664 | 1.69 and 1.02 | 0.0618 (inactive) and 0.502 (inactive)
COc1ccc(-c2ccc3c(n2)CCCN3CC(O)CN2CCCc3nc(-c4ccc(Br)cc4)ccc32)cc1 (stereo not given) | 0.261 and -0.331 | 0.163 and 0.196 | -0.0242 and 0.0285 | -2.63 and -0.767 | -0.393 and -0.48 | 0.219 and -1.61 | -0.136 (inactive) and -0.88 (inactive) | 0.553 and 0.817 | 0.0404 and -0.331 | -0.23 (inactive) and 0.169 (inactive)
C=CCN(C(=O)C1N(C(C)(C)CO)C(=O)C2C(C(=O)O)C3C=CC21O3)c1ccc(OC)cc1 (stereo not given) | 0.396 and 0.242 | 0.682 and -0.0179 | -0.394 and -0.112 | 0.925 and 0.494 | 0.463 and 0.475 | 0.414 and 0.332 | 0.688 (inactive) and 0.702 (inactive) | 0.9 and -0.286 | 0.646 and 0.841 | 0.377 (inactive) and 0.109 (inactive)
